# Assay results reported in PubChem BioAssay.
# Values without a mark were called inactive. Where a call stands in place of a potency, no number is given. For part of these data: Potency and affinity values are given separately. Activity calls are given as the source filed them. Unless noted, the rule behind the calls is not given here.
# What was measured:
# [1] = antimalarial activity against Dd2 strain (AID 2302;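 active = growth inhibition above 50% at the single 2 µM test dose, taken to imply half-maximal potency below 2 µM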); conditions: P. falciparum Dd2 in RBCs, LDH growth readout, 72 h; at 2 µM; hits give high values
# [2] = HepG2 cytotoxicity, primary screen, cytotoxicity control for P. falciparum antimalarial project, cell-based, ATP luminescence (AID 2303;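 active = inhibition above 50%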); conditions: HepG2 viability, 24-48 h, at 10 µM, hits give high values
# [3] = target: L-lactate dehydrogenase (Plasmodium falciparum (isolate CDC / Honduras)) (UniProt Q27743); test: PfLDH activity inhibition – cell lysate, 3D7 strain, counter-screen for P. falciparum growth inhibition project (AID 2304); conditions: P. falciparum 3D7 crude extract, LDH APAD/NBT absorbance; at 2 µM; hits give high values
# [4] = inhibition of 3D7 malaria parasite growth – strain 3D7 (AID 2306); conditions: P. falciparum 3D7 erythrocytic growth, LDH absorbance, 72 h; at 2 µM; hits give high values
# [5] = target: Calcium-dependent protein kinase 1 (Plasmodium falciparum (isolate 3D7)) (UniProt P62344); test: PfCDPK1 kinase inhibitors, biochemical, TCAMS library (AID 1159585; cut-off not given, nearly all actives have IC50 up to about 0.98 µM;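 note: inhibitors leave more ATP so luminescence rises with inhibition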); conditions: recombinant PfCDPK1, Kinase-Glo ATP depletion luminescence
# [6] = target: Plasmodium falciparum protein kinase 6 (PK6, PF3D7_1337100) (UniProt Q8IDW1); test: PfPK6 kinase inhibitors, biochemical, TCAMS library (AID 1159586); conditions: recombinant PfPK6, Kinase-Glo ATP depletion luminescence
# [7] = target: Protein kinase 7 (PK7), Plasmodium falciparum 3D7 (PF3D7_0213400) (UniProt Q7YTF7); test: inhibition of Plasmodium PK7 catalytic activity – biochemical, TCAMS antimalarial set, Kinase-Glo luminescence (AID 1159587); conditions: recombinant PfPK7, Kinase-Glo ATP depletion luminescence
# [8] = target: Calcium-dependent protein kinase 4 (Plasmodium falciparum (isolate 3D7)) (UniProt Q8IBS5); test: PfCDPK4 kinase inhibitors, biochemical, TCAMS library (AID 1159588; cut-off not given, nearly all actives have IC50 up to about 0.91 µM); conditions: recombinant PfCDPK4, Kinase-Glo ATP depletion luminescence
# Chain of Calcium-dependent protein kinase 4 (Plasmodium falciparum (isolate 3D7)) (Q8IBS5 whole entry, looked up): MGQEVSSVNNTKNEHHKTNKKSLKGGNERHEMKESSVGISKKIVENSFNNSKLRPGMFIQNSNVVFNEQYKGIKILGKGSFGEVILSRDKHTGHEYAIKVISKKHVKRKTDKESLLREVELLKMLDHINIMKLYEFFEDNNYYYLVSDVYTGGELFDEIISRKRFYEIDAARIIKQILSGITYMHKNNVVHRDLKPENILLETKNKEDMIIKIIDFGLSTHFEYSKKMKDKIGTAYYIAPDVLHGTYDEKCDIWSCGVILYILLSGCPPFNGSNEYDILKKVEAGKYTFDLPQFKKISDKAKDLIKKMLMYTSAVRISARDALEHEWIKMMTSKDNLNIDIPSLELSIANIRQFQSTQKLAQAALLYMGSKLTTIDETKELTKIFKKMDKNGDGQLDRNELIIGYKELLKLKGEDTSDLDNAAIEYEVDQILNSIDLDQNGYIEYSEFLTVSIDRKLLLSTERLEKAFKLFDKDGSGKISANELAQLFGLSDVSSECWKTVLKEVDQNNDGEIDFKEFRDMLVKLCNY
# Chain of Protein kinase 7 (PK7), Plasmodium falciparum 3D7 (PF3D7_0213400) (Q7YTF7 1-343): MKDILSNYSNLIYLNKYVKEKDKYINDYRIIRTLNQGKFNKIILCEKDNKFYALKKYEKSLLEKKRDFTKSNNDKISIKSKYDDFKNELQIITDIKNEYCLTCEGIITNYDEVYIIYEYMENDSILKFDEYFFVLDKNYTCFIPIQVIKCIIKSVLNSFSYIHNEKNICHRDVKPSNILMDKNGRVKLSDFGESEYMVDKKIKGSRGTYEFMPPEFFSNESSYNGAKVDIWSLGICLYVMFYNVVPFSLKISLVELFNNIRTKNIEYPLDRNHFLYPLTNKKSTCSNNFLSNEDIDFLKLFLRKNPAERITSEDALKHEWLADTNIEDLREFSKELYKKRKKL
# Chain of Plasmodium falciparum protein kinase 6 (PK6, PF3D7_1337100) (Q8IDW1 1-305): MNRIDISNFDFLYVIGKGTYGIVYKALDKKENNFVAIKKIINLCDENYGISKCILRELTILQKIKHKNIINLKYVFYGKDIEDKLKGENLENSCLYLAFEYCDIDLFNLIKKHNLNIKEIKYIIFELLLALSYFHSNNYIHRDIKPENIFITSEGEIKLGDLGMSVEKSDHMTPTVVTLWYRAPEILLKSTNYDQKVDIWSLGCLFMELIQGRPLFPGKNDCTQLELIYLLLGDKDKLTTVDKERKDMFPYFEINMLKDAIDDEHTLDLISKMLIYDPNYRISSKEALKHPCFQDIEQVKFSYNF
# Chain of Calcium-dependent protein kinase 1 (Plasmodium falciparum (isolate 3D7)) (P62344 whole entry, looked up): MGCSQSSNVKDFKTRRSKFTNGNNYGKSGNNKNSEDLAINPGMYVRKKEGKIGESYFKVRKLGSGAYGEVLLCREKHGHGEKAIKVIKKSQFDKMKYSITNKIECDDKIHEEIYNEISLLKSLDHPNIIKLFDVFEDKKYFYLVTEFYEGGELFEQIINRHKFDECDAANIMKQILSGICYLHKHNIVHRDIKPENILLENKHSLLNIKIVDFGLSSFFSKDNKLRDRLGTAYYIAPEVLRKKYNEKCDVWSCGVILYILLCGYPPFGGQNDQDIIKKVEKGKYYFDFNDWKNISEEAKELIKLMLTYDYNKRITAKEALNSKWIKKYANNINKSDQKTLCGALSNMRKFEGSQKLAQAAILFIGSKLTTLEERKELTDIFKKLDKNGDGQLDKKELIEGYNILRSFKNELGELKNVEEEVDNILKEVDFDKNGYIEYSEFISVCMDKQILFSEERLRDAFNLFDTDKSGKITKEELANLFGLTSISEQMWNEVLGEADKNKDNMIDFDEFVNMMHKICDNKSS
# Chain of L-lactate dehydrogenase (Plasmodium falciparum (isolate CDC / Honduras)) (Q27743 whole entry, looked up): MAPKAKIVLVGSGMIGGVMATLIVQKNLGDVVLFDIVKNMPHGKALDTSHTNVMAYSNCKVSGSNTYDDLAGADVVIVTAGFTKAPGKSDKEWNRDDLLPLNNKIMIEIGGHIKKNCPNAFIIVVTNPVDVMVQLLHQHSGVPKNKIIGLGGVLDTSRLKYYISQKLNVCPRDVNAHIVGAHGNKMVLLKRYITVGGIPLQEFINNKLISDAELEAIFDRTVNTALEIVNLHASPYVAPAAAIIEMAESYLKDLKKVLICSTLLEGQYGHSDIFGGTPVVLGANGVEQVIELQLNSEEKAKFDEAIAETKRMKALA
SMILES,growth inhibition [1],inhibition [2],inhibition [3],growth inhibition [4],outcome [5],outcome [6],outcome [7],outcome [8]
O=S(=O)(c1ccc(Cl)cc1Cl)N1CCCCC(c2ccc(C(F)(F)F)cc2)=N1,99% (active),10%,4%,100% (active),inactive,inactive,inactive,inactive
CCCCCCCN1CCC(CC(=O)Nc2ccnc3ccc(OC)cc23)CC1,52% (active),15%,-2%,97% (active),inactive,inactive,inactive,inactive
COc1ccc(CN2CCC(Oc3cccc(NC(=O)c4ccc(C(F)(F)F)cc4)c3)CC2)cc1,20%,35%,-6%,95% (active),inactive,inactive,inactive,inactive
O=C(Cc1cccc(Cl)c1)Nc1ccc(N2CCC(NCc3ccc4ncccc4c3)CC2)cc1,8%,10%,-1%,81% (active),inactive,inactive,inactive,inactive
CC(C)C[C@H](Nc1ccc(C#N)c2ccccc12)C(=O)NC(C)(C)C12CC3CC(CC(C3)C1)C2,30%,19%,-1%,96% (active),inactive,inactive,inactive,inactive
COc1ccc(C(=O)CCc2ccc(O)cc2)cc1,90% (active),-2%,4%,96% (active),inactive,inactive,inactive,inactive
O=C(Nc1cccc(-c2cccc(-c3nc4ccc(C(F)(F)F)cc4[nH]3)c2)c1)c1cccnc1,70% (active),57% (active),-6%,100% (active),inactive,inactive,inactive,inactive
Cc1cccc2[nH]c(-c3ccc(-c4cccc(NC(=O)C(C)CN5CCN(C)CC5)c4)s3)nc12 (configuration not stated),75% (active),11%,-6%,97% (active),inactive,inactive,inactive,inactive
CCCNCc1ccc(-c2ccc(CN(Cc3cnc(C)cn3)C(=O)c3nn(-c4ccccc4)nc3C)cc2)nc1,49%,22%,0%,99% (active),inactive,inactive,inactive,inactive
